# Test results taken from ChEMBL document CHEMBL3988442, “University of Dundee, Small-Polar-MMV Screening Library” (2021).
# For some of these results: Entries with a potency or affinity are not part of this list.
# How the values were obtained:
# [1] = target: T1, Methionyl-tRNA synthetase, putative (Leishmania donovani (strain BPK282A1)) (UniProt E9BF75); assay: Leishmania donovani Methionine tRNA synthetase (LdMetRS):v7. Dose response assay; format: functional; parameters: conc 80 nM, time 150 minutes
# T1 sequence (whole entry): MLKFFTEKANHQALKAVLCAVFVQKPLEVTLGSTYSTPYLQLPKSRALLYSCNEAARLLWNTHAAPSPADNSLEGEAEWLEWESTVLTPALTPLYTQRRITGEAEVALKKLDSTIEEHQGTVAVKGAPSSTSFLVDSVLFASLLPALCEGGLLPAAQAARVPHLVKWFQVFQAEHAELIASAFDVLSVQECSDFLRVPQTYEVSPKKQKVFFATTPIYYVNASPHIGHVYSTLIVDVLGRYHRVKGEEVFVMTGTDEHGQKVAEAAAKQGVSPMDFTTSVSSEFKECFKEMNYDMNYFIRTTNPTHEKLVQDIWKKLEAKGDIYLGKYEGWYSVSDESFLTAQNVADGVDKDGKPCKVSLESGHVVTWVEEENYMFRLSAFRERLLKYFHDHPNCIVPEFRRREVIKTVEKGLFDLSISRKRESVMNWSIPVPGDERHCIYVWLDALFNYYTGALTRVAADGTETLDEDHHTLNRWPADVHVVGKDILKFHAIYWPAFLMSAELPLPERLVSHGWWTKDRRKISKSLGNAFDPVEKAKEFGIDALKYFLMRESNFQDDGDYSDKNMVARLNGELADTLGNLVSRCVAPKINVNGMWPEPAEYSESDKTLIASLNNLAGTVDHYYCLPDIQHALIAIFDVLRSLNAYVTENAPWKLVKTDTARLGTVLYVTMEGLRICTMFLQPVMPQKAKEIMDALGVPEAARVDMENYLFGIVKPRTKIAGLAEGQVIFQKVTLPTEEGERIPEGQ
# [2] = target: AMP-activated protein kinase, AMPK (Homo sapiens) (UniProt P54646+O43741+P54619+Q9UGJ0+Q9Y478+Q13131+Q9UGI9); assay: AMP-dependent Kinase enzyme assay. An in vitro enzyme assay that detects ADP turnover that is directly proportional to AMPK activity. This uses naive AMPK that is activated during the assay with MK-8722; format: functional; parameters: scale not given: direction of the effect not stated beside the values; settings: 30 µM
# [3] = target: Protein translocase subunit SecA (Escherichia coli (strain K12)) (UniProt P10408); assay: Assay to Identify E. coli SecA ATPase Inhibitors; format: functional; parameters: scale not given: direction of the effect not stated beside the values; settings: 30 µM
# [4] = target: T2, Ubiquitin-activating enzyme e1, putative (Leishmania donovani (strain BPK282A1)) (UniProt E9BSI1); assay: Leishmania donovani Ubiquitin Activating Enzyme (LdE1); format: functional; parameters: scale not given: direction of the effect not stated beside the values; settings: 30 µM
# T2 sequence (whole entry): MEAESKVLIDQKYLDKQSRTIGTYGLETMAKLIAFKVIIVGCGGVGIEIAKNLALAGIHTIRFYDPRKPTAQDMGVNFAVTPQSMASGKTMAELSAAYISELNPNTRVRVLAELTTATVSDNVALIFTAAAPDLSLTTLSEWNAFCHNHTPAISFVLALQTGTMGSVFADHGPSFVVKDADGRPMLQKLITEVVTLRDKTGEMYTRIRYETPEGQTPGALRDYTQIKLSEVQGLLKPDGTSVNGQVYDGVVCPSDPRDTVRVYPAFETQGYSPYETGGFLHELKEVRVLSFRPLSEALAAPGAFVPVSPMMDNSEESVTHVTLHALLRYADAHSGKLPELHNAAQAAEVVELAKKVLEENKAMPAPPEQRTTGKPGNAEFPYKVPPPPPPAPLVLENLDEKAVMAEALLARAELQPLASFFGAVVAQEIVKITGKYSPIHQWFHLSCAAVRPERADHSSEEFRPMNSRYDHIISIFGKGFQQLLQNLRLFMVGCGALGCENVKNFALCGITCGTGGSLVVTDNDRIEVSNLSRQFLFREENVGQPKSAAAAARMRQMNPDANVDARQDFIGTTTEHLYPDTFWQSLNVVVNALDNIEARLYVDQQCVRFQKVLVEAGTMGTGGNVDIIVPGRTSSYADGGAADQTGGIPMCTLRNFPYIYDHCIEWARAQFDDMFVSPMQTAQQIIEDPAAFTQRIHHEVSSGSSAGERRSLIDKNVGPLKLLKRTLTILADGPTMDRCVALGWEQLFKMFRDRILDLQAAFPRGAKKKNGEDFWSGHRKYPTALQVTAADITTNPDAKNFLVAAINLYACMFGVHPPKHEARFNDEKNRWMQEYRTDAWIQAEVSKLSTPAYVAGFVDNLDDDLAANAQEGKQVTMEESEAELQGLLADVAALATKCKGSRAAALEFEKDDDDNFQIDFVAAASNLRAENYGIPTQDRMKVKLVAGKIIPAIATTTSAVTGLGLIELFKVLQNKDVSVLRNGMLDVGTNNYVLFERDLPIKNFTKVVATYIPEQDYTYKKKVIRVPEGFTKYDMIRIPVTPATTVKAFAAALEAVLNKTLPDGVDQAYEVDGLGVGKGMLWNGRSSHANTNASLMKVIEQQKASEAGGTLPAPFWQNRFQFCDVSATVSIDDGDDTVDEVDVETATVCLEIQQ
# [5] = target: Sialic acid-binding Ig-like lectin 9 (Homo sapiens) (UniProt Q9Y336); assay: Hs-Siglec9 ALPHAscreen SOP 20170721; parameters: scale not given: direction of the effect not stated beside the values; settings: 10 µM
# [6] = tested on: Trypanosoma cruzi; assay: Trypanosoma cruzi phosphomannomutase and mannose-1-phosphate guanylyltransferase assay; format: functional; parameters: scale not given: direction of the effect not stated beside the values; settings: 10 µM
# [7] = target: T3, Arginase-2, mitochondrial (Homo sapiens) (UniProt P78540); assay: in vitro enzyme assay to detect the production of urea directly proportional to the activity of Arginase II; format: functional; parameters: scale not given: in the data most compounds retested in dose-response had high values
# T3 sequence (whole entry): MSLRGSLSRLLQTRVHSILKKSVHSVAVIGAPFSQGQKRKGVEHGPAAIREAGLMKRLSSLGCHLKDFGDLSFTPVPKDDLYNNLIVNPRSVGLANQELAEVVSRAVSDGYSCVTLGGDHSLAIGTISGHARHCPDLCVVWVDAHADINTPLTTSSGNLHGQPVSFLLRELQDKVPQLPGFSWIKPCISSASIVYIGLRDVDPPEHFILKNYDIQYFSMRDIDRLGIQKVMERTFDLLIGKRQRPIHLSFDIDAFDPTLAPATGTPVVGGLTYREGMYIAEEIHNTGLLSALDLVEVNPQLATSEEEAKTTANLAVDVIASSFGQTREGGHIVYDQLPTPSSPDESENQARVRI
# [8] = target: T4, Proteasome subunit beta (Trypanosoma cruzi) (UniProt O96673); assay: Trypanosoma cruzi proteasome chymotrypsin-like activity (TcProtChymo) assay.; format: functional; parameters: scale not given: in the data most compounds retested in dose-response had high values; settings: 9.37 µM
# T4 sequence (whole entry): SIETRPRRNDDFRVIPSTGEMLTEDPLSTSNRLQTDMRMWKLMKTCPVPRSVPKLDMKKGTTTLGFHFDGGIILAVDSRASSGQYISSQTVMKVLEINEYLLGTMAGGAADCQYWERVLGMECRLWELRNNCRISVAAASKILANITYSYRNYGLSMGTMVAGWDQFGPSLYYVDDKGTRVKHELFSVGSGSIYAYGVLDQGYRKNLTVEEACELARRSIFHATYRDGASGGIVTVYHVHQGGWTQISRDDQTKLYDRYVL
# [9] = species: Homo sapiens; assay: To identify inhibition of the IFN signalling (Jak-Stat) pathway via expression of an eGFP reporter gene under the control of an IFN-stimulated response element (ISRE) containing MxA promoter.; format: functional; parameters: scale not given: direction of the effect not stated beside the values; settings: 30 µM
# [10] = target: T5, Tyrosyl-tRNA synthetase, putative (Trypanosoma cruzi (strain CL Brener)) (UniProt Q4DSP6); assay: Trypanosoma cruzi tyrosyl tRNA synthetase (TcYRS) _High Tyrosine SOP; format: functional; parameters: scale not given: in the data most compounds retested in dose-response had high values; settings: 30 µM
# T5 sequence (whole entry): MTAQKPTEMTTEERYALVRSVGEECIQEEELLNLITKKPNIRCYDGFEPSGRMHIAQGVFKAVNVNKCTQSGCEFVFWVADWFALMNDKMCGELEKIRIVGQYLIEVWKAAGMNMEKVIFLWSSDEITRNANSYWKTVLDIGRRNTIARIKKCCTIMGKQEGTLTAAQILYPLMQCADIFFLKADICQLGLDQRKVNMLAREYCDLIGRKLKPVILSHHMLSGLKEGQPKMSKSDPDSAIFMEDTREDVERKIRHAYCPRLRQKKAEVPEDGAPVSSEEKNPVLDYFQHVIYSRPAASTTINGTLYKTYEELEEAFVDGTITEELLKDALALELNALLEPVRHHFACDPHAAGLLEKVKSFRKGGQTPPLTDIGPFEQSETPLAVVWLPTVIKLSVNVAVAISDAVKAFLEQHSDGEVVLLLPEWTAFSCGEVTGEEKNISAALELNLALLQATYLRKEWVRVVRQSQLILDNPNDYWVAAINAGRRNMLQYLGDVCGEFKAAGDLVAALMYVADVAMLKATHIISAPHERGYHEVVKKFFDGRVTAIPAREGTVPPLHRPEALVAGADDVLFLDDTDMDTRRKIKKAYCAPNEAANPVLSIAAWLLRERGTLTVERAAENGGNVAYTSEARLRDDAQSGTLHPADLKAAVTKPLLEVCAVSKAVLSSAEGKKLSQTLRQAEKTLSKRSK
# [11] = target: T5, Tyrosyl-tRNA synthetase, putative (Trypanosoma cruzi (strain CL Brener)); assay: Trypanosoma cruzi tyrosyl tRNA synthetase (TcYRS) SOP; format: functional; parameters: scale not given: direction of the effect not stated beside the values; settings: 30 µM
# [12] = target: Chromo domain-containing protein 1 (Saccharomyces cerevisiae (strain ATCC 204508 / S288c) (Baker's yeast)) (UniProt P32657); assay: ScCHD-1 Enzyme Inhibition Assay; format: functional; parameters: scale not given: in the data most compounds retested in dose-response had high values; settings: 30 µM
# Sequence of Chromo domain-containing protein 1 (Saccharomyces cerevisiae (strain ATCC 204508 / S288c) (Baker's yeast)) (P32657 whole entry, the tested form may be a part): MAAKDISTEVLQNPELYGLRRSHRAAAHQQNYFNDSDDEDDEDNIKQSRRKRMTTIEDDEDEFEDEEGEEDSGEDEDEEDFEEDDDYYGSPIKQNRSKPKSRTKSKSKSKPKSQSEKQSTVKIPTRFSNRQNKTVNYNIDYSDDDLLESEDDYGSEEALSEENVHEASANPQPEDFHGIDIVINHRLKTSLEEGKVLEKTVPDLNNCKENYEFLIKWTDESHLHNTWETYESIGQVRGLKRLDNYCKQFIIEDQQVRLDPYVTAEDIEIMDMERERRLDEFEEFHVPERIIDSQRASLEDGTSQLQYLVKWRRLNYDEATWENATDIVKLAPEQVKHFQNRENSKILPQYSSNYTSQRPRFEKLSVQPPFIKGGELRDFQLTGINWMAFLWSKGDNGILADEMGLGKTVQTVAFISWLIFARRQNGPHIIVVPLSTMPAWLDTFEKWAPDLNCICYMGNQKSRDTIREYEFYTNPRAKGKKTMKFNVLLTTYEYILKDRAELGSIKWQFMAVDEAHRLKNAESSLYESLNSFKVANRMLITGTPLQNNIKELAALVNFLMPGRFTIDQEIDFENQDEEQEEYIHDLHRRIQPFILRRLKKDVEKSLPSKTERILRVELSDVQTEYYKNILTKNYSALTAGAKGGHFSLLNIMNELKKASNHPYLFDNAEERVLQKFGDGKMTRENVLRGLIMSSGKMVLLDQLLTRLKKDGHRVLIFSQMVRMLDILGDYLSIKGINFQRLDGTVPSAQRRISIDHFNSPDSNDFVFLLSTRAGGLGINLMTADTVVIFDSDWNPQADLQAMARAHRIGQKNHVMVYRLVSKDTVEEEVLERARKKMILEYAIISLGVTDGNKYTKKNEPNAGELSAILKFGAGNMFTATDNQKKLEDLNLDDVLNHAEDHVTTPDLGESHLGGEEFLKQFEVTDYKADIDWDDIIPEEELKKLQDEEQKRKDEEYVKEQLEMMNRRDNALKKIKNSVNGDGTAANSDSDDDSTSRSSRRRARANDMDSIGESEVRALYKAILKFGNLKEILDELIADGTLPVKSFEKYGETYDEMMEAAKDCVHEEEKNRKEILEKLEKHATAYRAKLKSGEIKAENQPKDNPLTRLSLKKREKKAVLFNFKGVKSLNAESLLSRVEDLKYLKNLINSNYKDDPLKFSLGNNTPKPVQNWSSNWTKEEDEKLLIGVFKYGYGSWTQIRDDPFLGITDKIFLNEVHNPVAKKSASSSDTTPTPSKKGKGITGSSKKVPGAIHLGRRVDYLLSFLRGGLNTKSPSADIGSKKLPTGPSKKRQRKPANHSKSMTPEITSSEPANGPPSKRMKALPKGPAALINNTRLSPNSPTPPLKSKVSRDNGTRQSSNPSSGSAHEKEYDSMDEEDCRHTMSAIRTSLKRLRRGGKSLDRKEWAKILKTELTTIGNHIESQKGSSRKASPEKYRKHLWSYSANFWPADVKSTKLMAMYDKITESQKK
# Sequence of Sialic acid-binding Ig-like lectin 9 (Homo sapiens) (Q9Y336 whole entry): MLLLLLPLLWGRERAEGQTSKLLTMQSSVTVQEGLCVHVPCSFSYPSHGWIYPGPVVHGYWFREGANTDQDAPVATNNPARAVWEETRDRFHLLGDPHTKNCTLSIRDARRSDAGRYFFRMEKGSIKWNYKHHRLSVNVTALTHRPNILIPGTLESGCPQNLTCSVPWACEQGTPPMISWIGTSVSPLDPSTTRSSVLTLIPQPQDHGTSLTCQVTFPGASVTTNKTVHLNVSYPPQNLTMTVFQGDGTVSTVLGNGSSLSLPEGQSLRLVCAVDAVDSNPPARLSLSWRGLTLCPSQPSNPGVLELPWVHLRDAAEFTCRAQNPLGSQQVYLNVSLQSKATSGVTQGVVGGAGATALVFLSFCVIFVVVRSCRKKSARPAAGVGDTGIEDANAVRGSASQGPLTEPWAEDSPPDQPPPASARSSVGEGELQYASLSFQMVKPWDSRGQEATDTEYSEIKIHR
# Sequence of Protein translocase subunit SecA (Escherichia coli (strain K12)) (P10408 whole entry): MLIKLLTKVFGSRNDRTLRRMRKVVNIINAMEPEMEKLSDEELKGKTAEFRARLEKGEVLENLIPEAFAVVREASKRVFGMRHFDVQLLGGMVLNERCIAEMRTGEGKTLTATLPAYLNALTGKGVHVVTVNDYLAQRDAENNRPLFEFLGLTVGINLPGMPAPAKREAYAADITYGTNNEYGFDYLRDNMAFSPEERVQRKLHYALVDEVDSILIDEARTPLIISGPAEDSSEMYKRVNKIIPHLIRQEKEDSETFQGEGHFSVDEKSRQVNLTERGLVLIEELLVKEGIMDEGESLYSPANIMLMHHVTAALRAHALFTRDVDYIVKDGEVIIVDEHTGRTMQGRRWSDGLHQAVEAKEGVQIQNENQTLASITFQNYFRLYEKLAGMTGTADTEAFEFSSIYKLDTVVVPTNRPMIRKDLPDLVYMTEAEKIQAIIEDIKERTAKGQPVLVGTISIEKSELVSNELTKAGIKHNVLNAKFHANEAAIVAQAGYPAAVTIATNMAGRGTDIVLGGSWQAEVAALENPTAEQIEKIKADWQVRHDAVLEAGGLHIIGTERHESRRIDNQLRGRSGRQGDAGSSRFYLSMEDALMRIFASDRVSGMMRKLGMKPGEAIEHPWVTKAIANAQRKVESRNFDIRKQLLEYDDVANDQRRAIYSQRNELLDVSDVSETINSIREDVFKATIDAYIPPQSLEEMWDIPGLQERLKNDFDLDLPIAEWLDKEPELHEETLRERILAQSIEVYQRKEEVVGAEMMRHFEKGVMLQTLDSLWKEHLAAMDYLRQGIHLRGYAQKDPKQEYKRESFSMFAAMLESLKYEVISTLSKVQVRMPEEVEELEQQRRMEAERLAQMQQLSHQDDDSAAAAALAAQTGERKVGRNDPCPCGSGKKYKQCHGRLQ
SMILES,PXC50 ([1]; MAX_EFFECT 9.660574413),PXC50 ([1]; MAX_EFFECT 12.53263708),Percent Effect [2] [%],Percent Effect [3] [%],Percent Effect [4] [%],Percent Effect [5] [%],Percent Effect [6] [%],Percent Effect ([7]; 30 µM) [%],Percent Effect ([7]; 33.3 µM) [%],Percent Effect [8] [%],Percent Effect [9] [%],Percent Effect [10] [%],Percent Effect [11] [%],Percent Effect [12] [%],PXC50 ([1]; MAX_EFFECT 12.14788732),PXC50 ([1]; MAX_EFFECT 12.35154394),PXC50 ([1]; MAX_EFFECT 12.79373368),PXC50 ([1]; MAX_EFFECT 13.05483029)
Cc1nc(NCc2nncn2C2CC2)c2c(CC(C)C)csc2n1,< 4,< 4,-3.8,–,–,–,–,–,–,–,–,–,–,–,–,–,–,–
CNC(=O)[C@@H]1C[C@H]2CN(C(=O)c3ccco3)C[C@H]2N1C,–,–,-2.42,-1.85,2.67,4.75,-3.67,-9.19,-21,3.76,-3.26,4.17,5,-5.57,–,–,–,–
COc1c(CNC2CCc3c(Cl)cccc32)c(C)nn1C (stereo not given),–,–,-13.3,-3.04,8,15.4,7.89,1.62,14.1,16.2,53.8,4.92,16.1,108,–,–,–,–
FC1(F)CCN(Cc2cccnc2)CC12CCN(c1ccccn1)C2 (stereo not given),–,–,5.61,-2.18,16.2,-2.07,-4.99,–,17.5,21.4,33.7,1.08,12.8,-3.06,< 4,< 4,–,–
Cn1cc(CN2C[C@@H]3COC[C@]3(C(=O)NCc3ccccn3)C2)cn1,–,–,0.406,-3.43,5.33,6.2,0.772,-0.54,-54.3,4.62,-8.11,2.08,2.5,-5.35,–,–,–,–
CCn1cnnc1CNc1nc(C)nc2scc(CC(C)C)c12,–,–,-1.1,–,–,–,–,–,–,–,–,–,–,–,–,–,< 4,< 4
